Inconclusive results are not listed. Activity calls are given as the source filed them. The call rests on the fitted dose curve; in most records, active means well fitted curve in the direction sought with a large enough effect; inconclusive means small, poorly fitted or top-dose-only effect, or another doubt; inactive means no such curve, though single readings can be large; an effect the other way counts as inactive or inconclusive.
Experiments:
C33A = assay: Primary qHTS to identify gynecologic anti-cancer compounds using libraries of approved drugs and bioactive compounds (AID 1345084); settings: Gynecologic cancer cell panel viability, ATPlite luminescence, 48 h; series mostly up to 57.5 µM; further: nearly all actives have a fitted effect of over 55% in size; further: potency means the concentration at half of the fitted maximal effect
Procedure, shortened: (§1)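 Cell viability after 48 h drug treatment, ATPlite luminescence readout; five doses.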

CAOV3 = assay: as above; settings: Gynecologic cancer cell panel viability, ATPlite luminescence, 48 h; series mostly up to 57.5 µM
Procedure, shortened: as §1

CASKI = assay: as above; settings: Gynecologic cancer cell panel viability, ATPlite luminescence, 48 h; series mostly up to 57.5 µM
Procedure, shortened: as §1

Es-2 = assay: as above; settings: Gynecologic cancer cell panel viability, ATPlite luminescence, 48 h; series mostly up to 57.5 µM
Procedure, shortened: as §1

HeLa = assay: as above; settings: Gynecologic cancer cell panel viability, ATPlite luminescence, 48 h; series mostly up to 57.5 µM
Procedure, shortened: as §1

Hek293T = assay: as above; settings: Gynecologic cancer cell panel viability, ATPlite luminescence, 48 h, control line for the selectivity index; series mostly up to 57.5 µM
Procedure, shortened: as §1

JEG-3 = assay: as above; settings: Gynecologic cancer cell panel viability, ATPlite luminescence, 48 h; series mostly up to 57.5 µM
Procedure, shortened: as §1

OV90 = assay: as above; settings: Gynecologic cancer cell panel viability, ATPlite luminescence, 48 h; series mostly up to 57.5 µM
Procedure, shortened: as §1

SKOV3 = assay: as above; settings: Gynecologic cancer cell panel viability, ATPlite luminescence, 48 h; series mostly up to 57.5 µM
Procedure, shortened: as §1

Tov-21-G = assay: as above; settings: Gynecologic cancer cell panel viability, ATPlite luminescence, 48 h; series mostly up to 57.5 µM
Procedure, shortened: as §1

Tov112D = assay: as above; settings: Gynecologic cancer cell panel viability, ATPlite luminescence, 48 h; series mostly up to 57.5 µM
Procedure, shortened: as §1

[1] = qHTS assay to identify inhibitors of the type 1 interferon - major histocompatibility complex class I in skeletal muscle: Counter screen cell viability and HiBit confirmation (AID 1347412); settings: iHSKM muscle cells + IFN-b, HiBiT or CellTiter-Glo, 24 h, at 45.9 µM (top of the series); further: nearly all actives have a fitted effect of over 60% in size
Procedure, shortened: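 HLA-B*08:01–HiBiT knock-in immortalized human myoblasts (C25cl48) stimulated with 4.0 ng/ml human IFN-beta and dosed with compound in a 12-point 1:3 titration (top final 46 uM). After 24 hrs at 37 C, HiBiT lytic luminescence or CellTiter Glo ATP read out.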

PA-1 = assay: Primary qHTS to identify gynecologic anti-cancer compounds using libraries of approved drugs and bioactive compounds (AID 1345084); settings: Gynecologic cancer cell panel viability, ATPlite luminescence, 48 h; series mostly up to 57.5 µM; further: nearly all actives have a fitted effect of over 55% in size; further: potency means the concentration at half of the fitted maximal effect
Procedure, shortened: as §1
On the % scale 0 is the no-effect control and ±100 the full control effect.

CNc1nc(Nc2ccc(C(=O)N3CCOCC3)cc2OC)nc2[nH]cc(Cl)c12
inactive: Potency (C33A) | Potency (CAOV3) | Potency (CASKI) | Potency (Es-2) | Potency (HeLa) | Potency (Hek293T) | Potency (JEG-3) | Potency (OV90) | Potency (SKOV3) | Potency (Tov-21-G) | Potency (Tov112D)

C[C@@H]1O[C@@H](O[C@H]2CC[C@@]3(C)C(CC[C@]4(C)C3CC=C3[C@@H]5CC(C)(C)CC[C@]5(C(=O)O[C@@H]5O[C@H](CO)[C@@H](O)[C@H](O)[C@H]5O)CC[C@]34C)[C@]2(C)CO)[C@H](O)[C@H](O[C@@H]2O[C@H](CO)[C@@H](O)[C@H](O)[C@H]2O)[C@H]1O (some centres undefined)
inactive: activity change, negative = cytotoxicity (C33A) -20.9% [at 11.6 µM] | activity change, negative = cytotoxicity (CAOV3) -0.291% [at 11.6 µM] | activity change, negative = cytotoxicity (CASKI) -6.26% [at 11.6 µM] | activity change, negative = cytotoxicity (Es-2) -0.79% [at 11.6 µM] | activity change, negative = cytotoxicity (HeLa) -1.56% [at 11.6 µM] | activity change, negative = cytotoxicity (Hek293T) -6.15% [at 11.6 µM] | activity change, negative = cytotoxicity (JEG-3) -9.27% [at 11.6 µM] | activity change, negative = cytotoxicity (OV90) -0.517% [at 11.6 µM] | activity change, negative = cytotoxicity (SKOV3) 8.14% [at 11.6 µM] | activity change, negative = cytotoxicity (Tov-21-G) -24% [at 11.6 µM] | activity change, negative = cytotoxicity (Tov112D) 1.58% [at 11.6 µM]

CC1=C(C(=O)OC2CCCCC2)C(c2ccc([N+](=O)[O-])cc2)C2=C(CC(C)(C)CC2=O)N1 (centres undefined)
inactive: Potency (C33A) | Potency (CAOV3) | Potency (CASKI) | Potency (Es-2) | Potency (HeLa) | Potency (Hek293T) | Potency (JEG-3) | Potency (OV90) | Potency (SKOV3) | Potency (Tov-21-G) | Potency (Tov112D)

O=C(NCCCN1CCOCC1)c1cnn2c(-c3ccccc3)cc(-c3ccccc3)nc12
inactive: Potency (C33A) | Potency (CAOV3) | Potency (CASKI) | Potency (Es-2) | Potency (HeLa) | Potency (Hek293T) | Potency (JEG-3) | Potency (OV90) | Potency (SKOV3) | Potency (Tov-21-G) | Potency (Tov112D)

CC(C)(O)c1ccn2c(-c3ccc(F)c(-c4ccc(F)cc4C#N)c3)cnc2c1F
inactive: Potency (C33A) | Potency (CAOV3) | Potency (CASKI) | Potency (Es-2) | Potency (HeLa) | Potency (Hek293T) | Potency (JEG-3) | Potency (OV90) | Potency (SKOV3) | Potency (Tov-21-G) | Potency (Tov112D)

C=C1C(=O)OC[C@@H]1C/C=C(\C)CC1CC(C)C(=O)O1 (some centres undefined)
inactive: Potency (C33A) | Potency (CAOV3) | Potency (CASKI) | Potency (Es-2) | Potency (HeLa) | Potency (Hek293T) | Potency (JEG-3) | Potency (OV90) | Potency (Tov-21-G) | Potency (Tov112D)

C=C[C@H](/C=C\c1ccc(O)cc1)c1ccc(O)cc1
inactive: Potency (C33A) | Potency (CAOV3) | Potency (CASKI) | Potency (Es-2) | Potency (HeLa) | Potency (Hek293T) | Potency (JEG-3) | Potency (OV90) | Potency (SKOV3) | Potency (Tov-21-G) | Potency (Tov112D)

CNc1cccc(CCOc2ccc3c(c2)CN(CC(F)(F)F)C(=O)[C@H](CC(=O)O)C3)n1
active: Potency (SKOV3) 1780 nM | Potency (Tov-21-G) 501 nM
inactive: Potency (C33A) | Potency (CAOV3) | Potency (CASKI) | Potency (Es-2) | Potency (HeLa) | Potency (Hek293T) | Potency (JEG-3) | Potency (OV90) | Potency (Tov112D)

OC(c1ccc(-c2ccc(CN3CCN(Cc4ccncc4)CC3)cc2)c(F)c1)(C(F)(F)F)C(F)(F)F
inactive: Potency (C33A) | Potency (CAOV3) | Potency (CASKI) | Potency (Es-2) | Potency (HeLa) | Potency (Hek293T) | Potency (JEG-3) | Potency (OV90) | Potency (SKOV3) | Potency (Tov-21-G) | Potency (Tov112D) | activity change, negative = inhibition ([1]; HiBiT) -18.6% | activity change, negative = inhibition ([1]; Viability) -8.6%

CCNc1nc(Nc2cc(F)c(C(=O)N3CCOCC3)cc2OC)ncc1C(F)(F)F
inactive: Potency (C33A) | Potency (CAOV3) | Potency (CASKI) | Potency (Es-2) | Potency (HeLa) | Potency (Hek293T) | Potency (JEG-3) | Potency (OV90) | Potency (SKOV3) | Potency (Tov112D)

COc1ccc(C2=NC(c3ccc(Cl)cc3)C(c3ccc(Cl)cc3)N2C(=O)N2CCNC(=O)C2)c(OC(C)C)c1 (centres undefined)
inactive: Potency (C33A) | Potency (CAOV3) | Potency (CASKI) | Potency (Es-2) | Potency (HeLa) | Potency (Hek293T) | Potency (JEG-3) | Potency (OV90) | Potency (Tov112D)

CC(C)C[C@H](CO)Nc1nc(S[C@@H](C)c2ccccc2)nc2nc(N)sc12
inactive: Potency (C33A) | Potency (CAOV3) | Potency (CASKI) | Potency (Es-2) | Potency (HeLa) | Potency (Hek293T) | Potency (OV90) | Potency (PA-1) | Potency (SKOV3) | Potency (Tov-21-G) | Potency (Tov112D)

COc1cc(/C=N\NC(=O)c2ccc3c(c2)OCO3)ccc1OCc1ccccc1
inactive: Potency (C33A) | Potency (CAOV3) | Potency (CASKI) | Potency (Es-2) | Potency (HeLa) | Potency (Hek293T) | Potency (JEG-3) | Potency (Tov-21-G) | Potency (Tov112D)

— PubChem BioAssay (NCATS)
